This excerpt belongs to a sample that is enriched for hits.
HT1080-NT tox: kills 2HG-producing HT-1080-NT fibrosarcoma cells; HT-1080-NT fibrosarcoma viability, CellTiter-Glo ATP luminescence, 48 h; Potency, µM (doses to about 46.1 µM), most hits filed as cytotoxic; 360,000 tested, 1.6% active;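 note: NT is the 2HG producing partner of a matched IDH1 knockdown line; nearly all actives have a fitted effect of over 55% in size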
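Toxicity toward the 2HG-producing NT line was scored as %Activity, normalised to DMSO and no-cell wells, from CellTiter-Glo luminescence after 48 hours' treatment.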
IL-1B inflam inh: inhibitors of inflammasome signaling (IL-1 beta secretion) | 360,000 tested, 4.7% active | activity change, % at 57.5 µM | AID 743279 | THP-1 LPS/ATP IL-1B secretion, AlphaLISA, 16 h; active compounds read low; in the data active = activity change below about -50%; inconclusive = mostly about -30% to -49%
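Secreted IL-1B measured by AlphaLISA bead assay after 16 h compound exposure of THP-1 cells; compounds (final up to 57.5 uM) added 1 h before LPS (250 ng/mL) and ATP (1.25 mM) stimulation; lower signal means less secretion.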
12-LOX inh: inhibitors of human 12S-lipoxygenase ALOX12; P18054; purified 12hLO, xylenol orange hydroperoxide absorbance; Potency, µM (top dose mostly 108 µM), hits mostly inhibitors; 580,000 tested, 1.1% active; AID 1671190
Target sequence (P18054 whole entry, looked up): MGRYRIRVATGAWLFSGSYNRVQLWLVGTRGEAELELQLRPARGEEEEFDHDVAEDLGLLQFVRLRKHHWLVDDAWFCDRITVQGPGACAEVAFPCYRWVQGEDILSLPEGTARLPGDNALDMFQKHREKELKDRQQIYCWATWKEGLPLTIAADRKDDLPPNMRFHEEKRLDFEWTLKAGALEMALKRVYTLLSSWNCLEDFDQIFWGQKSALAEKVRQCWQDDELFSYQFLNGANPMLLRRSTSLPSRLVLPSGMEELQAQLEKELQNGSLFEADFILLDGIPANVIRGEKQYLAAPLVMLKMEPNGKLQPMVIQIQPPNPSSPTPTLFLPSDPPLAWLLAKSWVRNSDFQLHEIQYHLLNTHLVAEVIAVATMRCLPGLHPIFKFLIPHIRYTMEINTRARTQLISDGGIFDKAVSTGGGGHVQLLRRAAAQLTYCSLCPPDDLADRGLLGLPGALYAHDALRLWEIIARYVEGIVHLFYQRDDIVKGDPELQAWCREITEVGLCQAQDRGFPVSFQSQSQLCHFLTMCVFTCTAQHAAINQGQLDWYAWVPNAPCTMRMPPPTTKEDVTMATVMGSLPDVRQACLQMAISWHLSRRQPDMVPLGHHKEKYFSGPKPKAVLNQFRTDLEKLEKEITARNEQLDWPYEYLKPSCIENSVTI
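Hydroperoxide product was detected by ferrous iron/xylenol orange as the 573 to 405 nm absorbance ratio. Arachidonic acid at 40 uM (final) was turned over for 30 min at room temperature by 150 nM human 12hLO, pH 7.0 Hepes buffer, after 15 min compound preincubation.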
HT1080 IDH1KD tx: HT-1080 IDH1 knockdown cell toxicity (counter line); HT-1080 IDH1 knockdown viability, ATP luminescence, 48 h; Potency, µM (highest dose often 46.1 µM), hits mostly cytotoxic; 360,000 tested, 2% active; AID 686971
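In this qHTS, HT-1080 cells depleted of IDH1 are exposed for 48 h at 37 °C to compound titrations. Toxicity is scored from CellTiter-Glo luminescence, with DMSO as full viability and medium alone as none.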
DT40 TDP1 CPT: DT40-hTDP1 cell growth loss with CPT; 420,000 tested, 12% active; Potency, µM (series often up to 46.2 µM), most hits filed as inhibitors; chicken DT40 Tdp1-/-;hTDP1 cells + 20 nM CPT, ATP luminescence, 48 h; note: nearly all actives have a fitted effect of over 55% in size
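Chicken DT40 Tdp1-/- cells stably complemented with human TDP1 were seeded at 400 cells/well in medium containing 20 nM camptothecin, exposed to pin-transferred compounds, and grown at 37 °C for at least 48 hr. Viability was read as ATP luminescence.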
TDP1 cell noCPT: qHTS for Inhibitors of human tyrosyl-DNA phosphodiesterase 1 (TDP1): qHTS in cells in absence of CPT; DT40 Tdp1-/- hTDP1 cells, no CPT, ATP luminescence, 48 h; Potency, µM (top dose mostly 46.2 µM), most hits filed as inhibitors; 420,000 tested, 15% active; note: nearly all actives have a fitted effect of over 55% in size
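A cellular qHTS used chicken DT40 cells lacking endogenous Tdp1 but carrying stably transfected human TDP1. Compounds were applied without camptothecin, and cell growth kinetics were judged by ATP-dependent luminescence after ≥48 hr.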
A number is an active result; . = inactive; ? = inconclusive; / = no result shown. Unless noted, calls come from the whole dose curve; as a rule, active = well fitted curve in the direction sought with a large enough effect; inconclusive = small, poorly fitted or top-dose-only effect, or another doubt; inactive = no such curve, though single readings can be large; an effect the other way counts as inactive or inconclusive.

SMILES	HT1080-NT tox	IL-1B inflam inh	12-LOX inh	HT1080 IDH1KD tx	DT40 TDP1 CPT	TDP1 cell noCPT
CC(C)CCOc1ccc(C(=O)NCC2OCCc3ccccc32)cc1 (stereo not given)	/	/	.	/	?	?
c1ccc2c(N3CCC3)nc(-c3ccncc3)nc2c1	/	/	.	/	/	/
Cc1ccc(CN2C(=O)c3ccccc3C2c2nnnn2-c2c(C)cccc2C)cc1 (stereo not given)	.	.	.	.	?	29µM
CC(C)N1CCC(CCN2C(=O)[C@H]3CNC[C@H]3C2=O)CC1	/	/	.	/	/	/
CCOc1ccc(NC(=O)c2cnn(-c3ccc(C)c(Cl)c3)c2C2CCNCC2)cc1	/	/	.	/	23µM	?
N#CC(=Nc1ccccc1)c1ccccc1	.	.	.	.	.	.
CCC(C)NC(=O)Nc1ccc2c(c1)CCN2S(C)(=O)=O (stereo not given)	/	/	.	/	/	/
Cc1ccc(CNC(=O)CSc2nc3n[nH]c(C)c3c(=N)n2-c2ccccc2Cl)cc1	/	/	.	/	18µM	23µM
CCN(CC)S(=O)(=O)c1ccc(NS(=O)(=O)c2cccc(C#N)c2)cc1	/	/	.	/	/	/
O=C(c1ccc2c(c1)OCO2)N(Cc1cccs1)C1(C(=O)NC2CCCC2)CCCCC1	/	/	.	/	/	/
CCn1cc(Br)c(C(=O)Nn2c(C)nc3sc4c(c3c2=O)CCC(C)C4)n1 (stereo not given)	/	/	.	/	/	/
COc1ccc(CC(=O)NCC(=O)N=Nc2c(O)[nH]c3ccccc23)cc1	.	.	.	.	.	.
CCC(=O)C1CCCN(C(=O)c2ccc3nc(-c4cccc(OC)c4)oc3c2)C1 (stereo not given)	.	.	?	.	?	?
O=C(c1ccccc1)N(Cc1ccc(F)cc1)Cc1nc2ccccc2c(=O)[nH]1	7.08µM	.	.	6.31µM	?	.
CCOC(=O)[C@H]1[C@H]2COc3ccc(Cl)cc3[C@@H]2N2C(=O)c3cc(Cl)ccc3NC(=O)[C@@]12C	.	.	.	.	13µM	?
N#Cc1c(-c2ccccc2)cc(-c2ccccc2)nc1SCC(O)CS(=O)(=O)Cc1ccccc1 (stereo not given)	/	/	.	/	10µM	5.8µM
Cc1ccc(C(=O)N2CCc3cc(CNC(=O)CCc4ccccc4)ccc32)cc1	/	/	.	/	?	?
CCc1ccc(Nc2n[n+](-c3ccccc3)c(-c3cccc(C)c3)s2)cc1	.	.	?	.	7.3µM	5.8µM
CC(C)CCC1CC(CSC(=N)N)OC1=O (stereo not given)	.	.	.	.	?	23µM
CC(NC(=O)c1cccs1)C(=O)N(CC#N)C1CC1 (stereo not given)	/	/	.	/	/	/
CC(C)C(=O)Nc1ccc(-c2nnc(-c3ccccc3)o2)cc1	.	.	.	.	.	?
COc1cc(C2c3sc(=O)[nH]c3SC3C(=O)N(c4ccc(Br)cc4)C(=O)C32)ccc1O (stereo not given)	.	.	40µM	.	.	.
COc1ccc(N(CC(=O)NCc2ccncc2)S(=O)(=O)c2ccccc2[N+](=O)[O-])c(OC)c1	.	.	.	.	.	.
O=C(NC1CC1)c1c(O)c2ccccc2[nH]c1=O	.	-61	.	.	?	.
COc1cccc(C(c2nnnn2C(C)(C)C)N2CCN(C/C=C/c3ccccc3)CC2)c1OC (stereo not given)	?	.	.	.	?	16µM
SMILES	HT1080-NT tox	IL-1B inflam inh	12-LOX inh	HT1080 IDH1KD tx	DT40 TDP1 CPT	TDP1 cell noCPT
Cc1ccc(C)c(S(=O)(=O)N2CCCCC2CCNC(=O)C(=O)NCc2cccnc2)c1 (stereo not given)	.	.	.	.	?	?
CSc1ccccc1NC(=O)c1ccc(OCC2CCCO2)cc1 (stereo not given)	/	/	.	/	/	/
COc1cccc(CNC(=O)COc2cccc3c2OC(C)(C)C3)c1	.	?	.	.	.	.
COc1ccc(-c2sc(Nc3ccccc3)n[n+]2-c2ccc(F)cc2)c(C)c1C	?	.	?	.	7.3µM	10µM
O=C(COC(=O)C1CC2CCCC(C1)C2=O)NC1CCCCC1 (stereo not given)	.	.	.	.	.	.
O=C(c1ccncc1)N1CCC[C@@]2(CCN(c3cccc(-c4ccccc4)c3)C2)C1	/	/	.	/	?	?
Cc1c(C(=O)N2CCOCC2)oc2ccc(S(=O)(=O)N3CCCCCC3)cc12	.	.	.	.	.	?
Cc1cccc(C)c1NC(=O)c1cc(S(=O)(=O)N2CCc3ccccc32)cn1C	.	.	.	.	.	.
O=S1(=O)c2c(F)cccc2O[C@@H](COCc2ccccc2)CN1CCc1ccc(F)cc1	.	.	.	.	?	?
CCOC(=O)c1cnc2c(C)cccc2c1Nc1ccc(O)cc1	/	/	.	/	/	/
CNC(=S)NCCc1ccccc1	.	.	?	.	.	.
CC(C)Cn1c(N)c(S(=O)(=O)c2cccs2)c2nc3ccccc3nc21	.	?	.	.	16µM	?
CCn1cc(CN2CCC(C(=O)Nc3cccc(-c4cccc(F)c4)c3)CC2)cn1	.	.	.	.	.	?
CCOc1ccccc1NC(=O)CSc1ncc(S(=O)(=O)c2ccc(C)c(C)c2)c(N)n1	/	/	.	/	?	23.1µM
Cc1nn(-c2ccc(N3CCCC3)nn2)c(C)c1CCC(=O)NCc1ccccc1F	/	/	.	/	.	.
O=C(NC1CCCC1)c1c[nH]c2ccc(S(=O)(=O)Nc3cccc(C(F)(F)F)c3)cc2c1=O	/	/	?	/	?	21µM
O=C(NNC(=O)c1cc(-c2ccc(Cl)cc2Cl)nc2ccccc12)Nc1ccccc1	?	-64.0	.	?	?	20.6µM
CC(NC(=O)c1cccc(S(=O)(=O)N2CCN(C)CC2)c1)C1CC2CCC1C2 (stereo not given)	.	.	.	.	.	?
CC(C)(C)n1nnnc1C(c1ccc(C(F)(F)F)cc1)N(Cc1ccc(F)cc1)Cc1ccco1 (stereo not given)	?	.	.	.	?	21µM
CCOC(=O)NC(C)c1ccncc1 (stereo not given)	/	/	.	/	/	/

High-throughput results: PubChem BioAssay, National Center for Advancing Translational Sciences (NCATS)
